Compound activity deposited in PubChem BioAssay by The Scripps Research Institute Molecular Screening Center.
The list is not random: actives were taken first. Their share in the collection is about 4.5%.
ssDAF-12 act: S. stercoralis DAF-12 nuclear receptor activators, primary screen, cell-based, luminescence, HEK293, GRIP1 co-expression, lit1-tk-luc; Nuclear hormone receptor DAF-12 (Strongyloides stercoralis); HEK293 ssDAF-12/GRIP1 lit1-tk-luc reporter; % of 3 µM dafachronic acid response; activation, % at 6.8 µM; 370,000 compounds, 1% hits;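 active = activation above the mean over all tested compounds plus 3 SD, cut at about 0.9% in these data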;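 note: 0% = DMSO-only wells and 100% = 3 µM delta7-dafachronic acid wells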
DAX1 inh-1: DAX1 (NR0B1) inhibitors on StAR promoter, primary screen, cell-based, luminescence, SF-1 (NR5A1), full-length DAX-1 | HEK293T StAR-luciferase reporter, SF-1/DAX-1 repression relief | AID 652010, 2013 | inhibition, % at 6.8 µM | 370,000 compounds, 1.1% hits;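 active = inhibition above the mean over all tested compounds plus 3 SD, cut at about 3.6% in these data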;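 note: 0% = DAX-1 cells with DMSO and 100% = cells lacking DAX-1 with DMSO; higher inhibition means more luminescence from relief of DAX-1 repression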
hcDAF-12 act: H. contortus DAF-12 nuclear receptor activators, primary screen, cell-based, luminescence, HEK293, lit1-tk-luc reporter. HEK293 hcDAF-12 lit1-tk-luc reporter; 0% DMSO, 100% Δ7-dafachronic acid. activation, % at 6.8 µM. 370,000 compounds, 1.4% hits;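 active = activation above the mean of all tested compounds plus 3 SD, cut at about 5.5% in these data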;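 note: 100% = response to 3 µM Δ7-dafachronic acid high control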
FXN GAA850 act: FXN promoter activators, primary screen, cell-based, luciferase luminescence, HEK293 lucGAA850. HEK293 lucGAA850 FXN promoter luciferase reporter, 24 h; percent of 10 µM SAHA response. activation, % at 6 µM. 360,000 compounds, 0.56% hits. AID 540364, 2011;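 active = activation above the average of all compounds screened plus 3 SD, cutoff fixed separately per campaign, cut at about 7.5% in these data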;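 note: 0% = DMSO wells and 100% = 10 µM SAHA wells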
hgDAF12 agonist: H. glycines DAF-12 receptor agonists, primary screen, cell-based, luminescence, HEK293, GAL4 fusion, UAS-luciferase. Nuclear hormone receptor DAF-12 (Heterodera glycines), GAL4 fusion. HEK293 GAL4-hgDAF12 UAS-luciferase reporter, agonist luminescence; normalized to butyrate control. activation, % at 6.8 µM. 370,000 compounds, 1.8% hits. AID 687014, 2013;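 active = activation above a cutoff set at the mean of all screened compounds plus 3 SD, cut at about 10% in these data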;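 note: 0% = DMSO wells and 100% = sodium butyrate wells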
DAX1 inh-2: DAX1 (NR0B1) inhibitors, primary screen, cell-based, HEK293, Gal4-DAX1, luciferase luminescence | inhibition, % at 6.75 µM | HEK293 Gal4-DAX1 luciferase reporter | 340,000 compounds, 0.99% hits | Nuclear receptor subfamily 0 group B member 1 (Homo sapiens), P51843;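 active = inhibition above the mean over all tested compounds plus 3 SD, cut at about 4.2% in these data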;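 note: 0% = DAX1-transfected cells with DMSO and 100% = empty-vector control cells with DMSO; inhibition shows as a rise in luminescence from relieved DAX1 repression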
Target sequence (P51843 207-470 limits assumed): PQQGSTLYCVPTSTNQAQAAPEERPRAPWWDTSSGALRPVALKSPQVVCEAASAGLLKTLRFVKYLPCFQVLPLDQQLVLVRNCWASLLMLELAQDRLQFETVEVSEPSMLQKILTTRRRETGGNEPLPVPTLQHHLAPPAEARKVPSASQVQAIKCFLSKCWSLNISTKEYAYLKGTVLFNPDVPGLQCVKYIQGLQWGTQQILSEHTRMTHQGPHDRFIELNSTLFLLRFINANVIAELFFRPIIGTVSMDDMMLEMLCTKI
LXR ag: LXR agonists, Gal4 luciferase reporter, confirmation, counter-screen for hcDAF-12 agonist project, cell-based, luminescence, HEK293, H. contortus campaign; shares compounds with hcDAF-12 act; HEK293 Gal4-LXR tk-luc reporter, 24 h; normalized: DMSO 0%, positive control 100%; activation, % at 6.8 µM; 3,400 tested, under 10 active;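 active = mean percent activation of the reporter above a cutoff set as the average over tested compounds plus their standard deviation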
hcDAF12 conf: H. contortus DAF-12 receptor agonists, confirmation, cell-based, luminescence, HEK293, lit1-tk-luc, triplicate; shares compounds with hcDAF-12 act; HEK293 hcDAF-12 lit1-tk-luc reporter; % of Δ7-dafachronic acid response; activation, % at 6.8 µM; 3,400 compounds, 61% hits; AID 743032, 2013;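 active = mean activation across triplicate tests above the threshold derived from the earlier primary screen, cut at about 5.5% in these data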;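 note: 0% = DMSO only wells and 100% = 3 µM Δ7-dafachronic acid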
The depositor's hits bear a star; nt = not tested or not shown.

SMILES | ssDAF-12 act | DAX1 inh-1 | hcDAF-12 act | FXN GAA850 act | hgDAF12 agonist | DAX1 inh-2 | LXR ag | hcDAF12 conf
Cc1ccc(C(=O)c2oc3ccccc3c2N)cc1 | 1 | 1 | 9.5* | 5 | 11* | 2 | 1 | 9.7*
COc1cc(SC)ccc1C(=O)Nc1ccccc1 | 0 | 2 | 7.7* | 4 | 9 | 2 | 1 | 8.3*
CCCCC(=O)c1ccc(OC(=O)c2ccc([N+](=O)[O-])cc2)cc1 | -2 | 1 | 0 | -1 | 0 | 0 | nt | nt
CN1CC(=O)N2[C@@H](C[C@]3(c4c[nH]c5ccccc45)c4ccccc4N(S(=O)(=O)c4ccccc4)[C@H]23)C1=O | 0 | nt | 6.6* | nt | -1 | nt | 0 | 4
O=C(CCC1CCCC1)NNC(=O)c1cc2ccccc2cc1O | -1 | 0 | 1 | 0 | -2 | -1 | nt | nt
Cc1sc2ncnc(N/N=C/c3ccccc3O)c2c1C | 0 | 0 | 7.2* | -6 | 7 | -4 | 0 | 0
Cc1cc(Cl)ccc1NC(=O)CCN1C(=O)NC(C)(C)C1=O | -1 | 0 | 0 | 1 | 2 | 0 | nt | nt
CCn1cc(Br)c(C(=O)NN)n1 | 0 | 3 | 6.7* | 3 | 8 | 2 | 0 | 2
CC(C)(C)NC(=O)CSc1nc(-c2ccc(F)cc2)cs1 | -1 | 3 | 7.2* | 6 | 12* | 3 | 1 | 5
Cc1cc(/C=C(\C#N)C(=O)NCc2ccco2)c(C)[nH]1 | -1 | 0 | 0 | 1 | 3 | 2 | nt | nt
C/C(=C\C(=O)O)C(=O)Nc1nccs1 | -1 | 0 | -1 | 0 | 0 | 0 | nt | nt
Cc1cc(C)c(NC(=O)c2cccs2)c(C)c1NC(=O)c1cccs1 | 0 | 0 | -1 | -1 | 1 | -1 | nt | nt
CCc1cc(C(=O)NNC(=S)NCc2ccccc2)cs1 | -1 | 0 | 0 | 4 | 3 | 0 | nt | nt
Cn1cccc1C(=O)N1CCN(S(=O)(=O)c2ccccc2F)CC1 | -2 | -1 | -2 | nt | 1 | nt | nt | nt
O=C(Oc1c(CN2CCOCC2)cc(Cl)c2cccnc12)c1ccccc1 | -2 | -1 | -2 | 5 | -2 | -2 | nt | nt
c1ccc2[nH]c(-c3ccc4c(c3)OCO4)nc2c1 | 0 | 2 | 9.9* | 3 | 12* | nt | 1 | 5
CCOC(=O)C(Cc1ccnc2ccccc12)=NO | -1 | -1 | -1 | 1 | -5 | -1 | nt | nt
Brc1ccccc1-c1nnc(SCc2nc3ccccc3s2)o1 | 2.5* | 3 | 12* | 5 | 11* | 1 | 1 | 9.6*
COc1cccc(/C=C/C(=O)OCC(=O)c2ccc(C)c(C)c2)c1OC | -1 | -1 | -1 | 0 | 0 | 0 | nt | nt
Cc1cnc(NC(=O)Nc2ccc(OCc3ccccc3)cc2)c(Br)c1 | 0 | 0 | 7.3* | -1 | 6 | 0 | 0 | 2
O=C(NCCCN1CCOCC1)c1cc(-c2ccc(O)cc2)on1 | 0 | 1 | 2 | 2 | 8 | 2 | nt | nt
C[C@@H]1COc2cccc(N3CCSCC3)c2S(=O)(=O)N1C | 0 | -1 | 1 | nt | 0 | nt | nt | nt
Cc1ccc(C=Nc2cc([N+](=O)[O-])ccc2C)s1 | 0 | 0 | 6.9* | 4 | 4 | 0 | 0 | 1
COc1ccc(-c2cnc(C(O)c3ccccc3)[nH]2)cc1 (stereo not given) | -1 | 4.3* | 6.7* | 3 | 8 | nt | 1 | 7.1*
CCOC(=O)C1CCCCN1C(=O)CCc1nnc(-c2ccc3c(c2)OCO3)o1 (stereo not given) | -1 | 3 | 7.7* | 3 | 4 | 1 | 0 | 1
SMILES | ssDAF-12 act | DAX1 inh-1 | hcDAF-12 act | FXN GAA850 act | hgDAF12 agonist | DAX1 inh-2 | LXR ag | hcDAF12 conf
Cc1cc(C)n(-c2ncnc3sc4c(c23)CCCC4)n1 | 0 | 1 | 7.4* | 3 | 0 | 1 | 0 | 2
OCCCCCN=c1cc(-c2ccccc2)oc2ccc(Cl)cc12 | -1 | 1 | 5 | -2 | 9 | 2 | nt | nt
Cc1cc(=O)oc2cc(NC(=O)c3ccccc3OC(F)F)ccc12 | 1.6* | 2 | 7.3* | 6 | 10 | 0 | 0 | 9.6*
COc1ccc(OCc2cc(C(=O)N3CCCC(O)C3)no2)c2ccccc12 (stereo not given) | 1.2* | 3 | 7.0* | 8 | 11* | 3 | 1 | 9.2*
O=C1C2C3C=CC(C3)C2C(=O)N1c1ccccc1OS(=O)(=O)c1ccccc1 (stereo not given) | -1 | 0 | -2 | -2 | -2 | -1 | nt | nt
Cc1[nH]c2ccccc2c1/C=N/NC(=O)c1cccc([N+](=O)[O-])c1 | -1 | 0 | 1 | 0 | 3 | nt | nt | nt
O=C(OCc1nc2ccccc2s1)C1CCN(C2=NS(=O)(=O)c3ccccc32)CC1 | 1.4* | 2 | 9.7* | 4 | 5 | 2 | 1 | 9.6*
CSCCC(NC(=O)COc1ccccc1)C(=O)N1CCN(C(C)=O)CC1 (stereo not given) | -1 | -1 | 1 | 1 | 2 | 1 | nt | nt
O=C(OC12CCCN(C1)/C(=C/c1ccccc1)C2)c1ccc(F)cc1 (stereo not given) | -1 | 1 | 5 | nt | 1 | nt | nt | nt
CC(C)(C)CC(=O)Nc1cc2c3c(c1)CCC(=O)N3CCC2 | -1 | 0 | 1 | -2 | 1 | 0 | nt | nt
CC1CCCC(C)N1C(=O)c1ccccc1 (stereo not given) | -1 | 0 | 1 | nt | -2 | nt | nt | nt
COc1ccc(/C=[N+](\[O-])C2N(c3ccccc3)C(=S)SC2(C)C)cc1OC (stereo not given) | -1 | 0 | 9.3* | 0 | 3 | 2 | 0 | 0
